# Compounds with a hit are over-represented: about 1.1% of the library has one in this group of screens.
# APOBEC3A inh = human APOBEC3A DNA deaminase inhibition; P31941; recombinant A3A, FAM/TAMRA ssDNA deamination fluorescence; inhibition, % at 20 µM; 0.41% of 330,000 active; AID 493011;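 active means at least 40% inhibition at 20 µM here, with at most 30% in a related deaminase screen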;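 further: plate controls were A3A with DMSO for no effect and wells lacking A3A enzyme for full effect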
# A3G deaminase = APOBEC3G (human) deaminase inhibition. 0.28% of 330,000 active. recombinant A3G, ssDNA deamination FAM/TAMRA fluorescence. inhibition, % at 20 µM;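 active means inhibition of at least 40% at 20 µM, with no more than 30% in the related APOBEC3A deaminase screen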;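 further: plate controls were DMSO wells with A3G for no effect and wells lacking A3G enzyme for full effect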
# Target sequence (Q9HC16 whole entry, looked up): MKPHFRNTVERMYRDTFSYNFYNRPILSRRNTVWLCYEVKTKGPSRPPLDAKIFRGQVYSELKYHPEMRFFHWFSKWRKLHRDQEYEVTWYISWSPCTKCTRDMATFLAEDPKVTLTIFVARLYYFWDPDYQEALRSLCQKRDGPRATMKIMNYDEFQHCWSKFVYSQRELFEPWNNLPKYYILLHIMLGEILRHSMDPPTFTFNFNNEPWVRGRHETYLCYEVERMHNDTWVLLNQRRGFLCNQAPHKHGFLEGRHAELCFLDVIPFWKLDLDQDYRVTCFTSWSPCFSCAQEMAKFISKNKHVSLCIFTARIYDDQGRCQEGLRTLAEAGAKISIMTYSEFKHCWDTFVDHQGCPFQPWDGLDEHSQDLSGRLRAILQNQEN
# MIN6 prolif-1 = inducers of beta-cell replication in MIN6 cells. proliferation, % at 10 µM. MIN6 cells proliferation, ATPlite luminescence, 48 h; cells starved in 0.2% serum; 100% = growth in 10% serum. 0.29% of 330,000 active;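 active means compounds whose signal lies at least 3.5 SD above the mean of all wells on their plate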;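 further: 0% = DMSO-treated cells in low-serum medium and 100% = 10% serum control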
# Bfl-1 A1 inh = inhibitors of the anti-apoptotic protein A1, read as caspase activation; caspase activation, % (no concentration beside the values); AID 2462; MEF A1-2A-BIM cells, Caspase-Glo 3/7 luminescence, 3 h; percent of clofoctol response, vehicle zero; 0.066% of 330,000 active;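 active means over half of replicate activation scores above 10%, or exactly half above 10 with the replicate mean above 10; inconclusive means replicate mean below 10 yet half the replicates above 10; inactive means over half of replicates below 10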
# MIN6 prolif-2 = MIN6 beta-cell replication induction, confirmed. shares compounds with MIN6 prolif-1. 920 tested, under 10 active. proliferation increase, % at 50 µM. MIN6 beta-cell proliferation, ATPlite luminescence, 48 h; cells kept in 0.2% serum; scaled between 0.2% and 10% serum;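 active means proliferation increase above 40% at any of the four tested concentrations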
# The depositor's hits bear a star; ? = inconclusive; / = no result shown.
SMILES,APOBEC3A inh,A3G deaminase,MIN6 prolif-1,Bfl-1 A1 inh,MIN6 prolif-2
CCn1cc(Br)c(C(=O)N2CCN(c3ccccc3)CC2)n1,-2,0,-3,1,/
Cc1nnc2ccc(-c3ccc(NC(=O)c4ccc(Cl)nc4)cc3)nn12,-3,-6,8.5*,-1,-1
Cc1cc(OCC(=O)NCC2CCC(C(=O)O)CC2)c2c(C)c(Cc3ccccc3)c(=O)oc2c1 (stereo not drawn),-2,-3,-1,0,/
O=C(CSC1=NCCS1)NC1CCCC1,-2,-2,0,0,/
COc1cc(NC(=O)CSc2nnc3c(C)cc4cc(C)cc(C)c4n23)c(C(=O)O)cc1OC,-3,-7,-1,-1,/
COc1ccccc1NC(=O)C(C)OC(=O)C1CCN(S(=O)(=O)c2ccc(C)c(C)c2)CC1 (stereo not drawn),-2,-8,16*,0,-5
O=C(Nc1ccc(S(=O)(=O)O)cc1)c1ccc2c(c1)S(=O)(=O)c1ccccc1C2=O,-1,-5,14*,0,-1
COCCNC(=O)C(c1ccc(F)cc1)N(C(=O)CCC(=O)Nc1ccccn1)c1ccc(C)cc1 (stereo not drawn),-1,-5,-1,?,/
COCCNC(=O)c1onc(CSc2ccccc2)c1C(=O)NCCOC,-1,0,-1,0,/
Cc1ccc(S(=O)(=O)n2c([N+](=O)[O-])cnc2C)c(C)c1C,0,-10,-2,0,/
Cc1ccc(CNC(=O)C2CCCN(c3ncnc4c3nc3n4CCCCC3)C2)cc1 (stereo not drawn),-3,-6,14*,0,-5
COc1ccc(CN(C(=O)c2ccccc2Br)C2CCS(=O)(=O)C2)cc1 (stereo not drawn),-1,-7,-1,/,/
CCOC(=O)c1cn(CC(=O)Nc2cccc(F)c2)nn1,-1,-3,-2,-1,/
COc1ccccc1Nc1n[nH]c(=S)s1,-1,57*,-3,-1,/
COc1cccc(C(=O)/C=C2\NCCc3cc(OC)c(OC)cc32)c1,-4,-7,16*,-2,-4
Cc1ccc(N=Nc2c(O)[nH]c3ccc(F)cc23)cc1,-5,1,-1,0,/
CCn1c(/C=C/c2c[nH]c3ccccc23)nc2ccccc2c1=O,-3,-12,-3,-2,/
c1ccc2[nH]c(CCCc3nc4ccccc4[nH]3)nc2c1,-6,-2,-3,-1,/
CC1CCCC(NC(=O)C2c3ccccc3C(=O)N2Cc2cccs2)C1C (stereo not drawn),0,2,0.0*,1,-6
CN(C)c1nc(N(C)C)nc(N(C#N)CCOc2ccccc2)n1,-2,-7,9.9*,0,-6
COc1ccc(CCNC(=O)C2CCCN(S(=O)(=O)c3cc(C)ccc3OC)C2)cc1OC (stereo not drawn),-2,-5,-3,0,/
COc1cccc(-c2nnc3n2N=C(c2cc(OC)ccc2OC)CS3)c1,-1,-5,8.0*,0,-4
CCc1cc(=O)oc2cc(OC(C)C(=O)NCC3CCC(C(=O)O)CC3)c(Cl)cc12 (stereo not drawn),-2,-3,11*,0,-3
COc1ccc(Cn2c(CCCO)nc3ccccc32)cc1OC,0,-7,5.7*,0,3
COC(=O)C1CCN(C(=O)c2oc3c(Cl)cc(C)cc3c2C)CC1,-1,9,12*,-1,-6
SMILES,APOBEC3A inh,A3G deaminase,MIN6 prolif-1,Bfl-1 A1 inh,MIN6 prolif-2
COC(=O)C(C)Oc1cc(OC(C)C(=O)OC)c2c(-c3ccccc3)cc(=O)oc2c1 (stereo not drawn),-3,-3,1,5.3*,/
Cc1ccn2c(=O)nc(SCC(=O)N3CCC(Cc4ccccc4)CC3)nc2c1,2,1,1,0,/
CCc1nc2ccccc2n1CC(O)COCC1CC=CCC1 (stereo not drawn),2,10,12*,1,-3
Cc1ccccc1OCCC(=O)Nc1ccccc1C(=O)NC1CC1,-2,-12,-2,0,/
COC(=O)c1ccc2c(=O)n(Cc3ccco3)c(SCC(=O)Nc3ccc(C)c(Cl)c3)nc2c1,-4,-8,-3,17*,/
CCOC(=O)c1cc2c(=O)n3cccc(C)c3nc2n(CC2CCCO2)c1=NC(C)=O (stereo not drawn),0,-2,9.6*,-2,1
CC1CCCC/C1=N\NC(=S)NCCc1ccccc1 (stereo not drawn),-2,-6,-3,-1,/
